Screening results as filed in PubChem BioAssay.
IP6K1 inhibitor: inhibitors of human IP6K1; Q92551; IP6K1 kinase, ADP-Glo luminescence, 2 h; hits give low values; activity change, % (series mostly up to about 58 µM); 0.81% of 140,000 active; in the data active means activity change below about -25%; further: on the % scale 0 is the no-effect control and ±100 the full control effect
Target sequence (Q92551 whole entry, looked up): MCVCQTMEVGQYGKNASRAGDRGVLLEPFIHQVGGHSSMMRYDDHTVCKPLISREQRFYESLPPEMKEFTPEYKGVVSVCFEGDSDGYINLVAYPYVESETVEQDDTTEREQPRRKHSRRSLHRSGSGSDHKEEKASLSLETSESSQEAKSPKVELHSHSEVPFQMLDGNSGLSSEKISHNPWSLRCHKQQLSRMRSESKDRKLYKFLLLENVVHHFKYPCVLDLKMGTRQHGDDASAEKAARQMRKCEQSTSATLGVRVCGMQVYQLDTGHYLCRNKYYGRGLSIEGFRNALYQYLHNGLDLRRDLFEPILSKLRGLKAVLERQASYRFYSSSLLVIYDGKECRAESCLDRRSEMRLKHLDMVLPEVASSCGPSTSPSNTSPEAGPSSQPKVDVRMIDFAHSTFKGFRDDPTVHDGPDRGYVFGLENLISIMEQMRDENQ
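ADP-Glo luminescence measures ADP made by human IP6K1 during a 2 h RT reaction with ATP/IP6 (mix at 1.3 mM/130 uM); top library doses 57.5 and 19.1 uM final.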
KDM5B inh: blocks human KDM5B histone demethylase activity; 2.6% of 220,000 active; Q9UGL1; Potency, µM (titrated, usually from 57.7 µM), usual class: inhibitors; AID 1347165; KDM5B demethylase, FDH-coupled NADH fluorescence (FDH is formaldehyde dehydrogenase); further: potency means the concentration at half of the fitted maximal effect; 0% is about no effect; nearly all actives have a fitted effect of over 70% in size
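Coupled FDH/NAD⁺ fluorescence readout. KDM5BΔAP 200 nM final; compound titration, 10 min RT preincubation; substrate mix 12.5 µM H3K4me3, 25 µM 2-OG, 50 µM Fe(II), 100 µM ascorbate, 0.25 mM NAD⁺, 0.25 U/mL FDH; ΔRFU over 30 min.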
* hit, by the source's call; i = inactive; ? = inconclusive; nt = no result shown. An excerpt weighted towards active compounds, which were near 2.8% of everything screened.

SMILES	IP6K1 inhibitor	KDM5B inh
Cc1ccc(C(=O)NC2CCN(c3cc(-c4cccs4)[nH]n3)CC2)cc1F	15.5	?
CC(C)(Oc1nn(Cc2cccc(Cl)c2)c2ccccc12)C(=O)NC1CCC(O)CC1 (stereo not drawn)	-8.9	?
COc1ncccc1-c1cnc2[nH]cc(CC(=O)NCc3ccco3)c2c1	-19.1	35.5µM*
O=S(=O)(NC1CCCN(Cc2ccccc2F)C1)c1ccccc1 (stereo not drawn)	-10.7	i
COc1ccc(-c2ccc3nnc(CNC(=O)c4cccc(NC(C)=O)c4)n3n2)cc1	16.4	28.2µM*
Fc1cccc(Cc2noc(-c3nc(-c4ccccc4)no3)n2)c1	-5.7	i
COc1ccc(-c2nc(-c3nnn4c3COC(c3ccccc3Cl)C4)no2)cc1OC (stereo not drawn)	28.3	?
CC(=O)Nc1cccc(C(=O)NCc2nnc3ccc(-c4ccc(Cl)cc4)nn23)c1	39.7	?
CCN1CCN(C(=O)c2cc(-c3cccnc3)nc3c2cnn3C)CC1	11.5	nt
COc1ccccc1-c1nc2nccc(-c3ccc(Cl)cc3)n2n1	5.4	31.6µM*
O=C(c1ccc2nccn2c1)N1CCCC1	-3.3	?
CCc1cnc(N2CCC(COc3ccc4c(cnn4CCC(=O)O)c3)CC2)nc1	-2.5	39.8µM*
Cc1cn2nc(C(=O)NCc3ccccc3F)cc2c(N2CCSCC2)n1	-4.4	?
CCc1noc(-c2cccn3c(CNC(=O)c4cc(C)cc(C)c4)nnc23)n1	-1.1	?
CC(c1ccccc1)C(CC(=O)O)C(=O)O (stereo not drawn)	nt	i
O=C(NC1CCc2nn(CC3CC3)c(=O)n2CC1)c1n[nH]c2ccccc12 (stereo not drawn)	-10.2	28.2µM*
CCn1cc(C(=O)N2CCCC(C(=O)Nc3cccc(-c4cc5ccccc5[nH]4)c3)C2)cn1 (stereo not drawn)	28.3	28.2µM*
COC(=O)N1CCc2nc(-c3ccc(OC)cc3)nc(-c3ccccc3)c2C1	-12.2	i
COc1ccc(-c2noc([C@@H]3CCCN3C(=O)Cc3ccc(C)cc3)n2)cc1OC	0.0	31.6µM*
O=C(CCNc1c(-c2ccc(F)cc2)nc2cnccn12)NC1CCCC1	-2.7	28.2µM*
Cc1noc(C)c1-c1cc2cc(CN(C)C)oc2c(NCC(C)C)n1	-10.9	i
O=C(Cc1ccc(F)cc1)N1CCC2(CC1)N=C(c1ccc(Cl)cc1)NO2	2.7	?
O=C(C1CCCC1)N1CCN(c2nc3ncccc3o2)CC1	6.0	31.6µM*
CCCCn1c(=O)[nH]c(=O)c2c1nc(COC(=O)C(CC)c1ccccc1)n2C (stereo not drawn)	nt	i
O=C(Cc1cccnc1)N1CCC2(CC1)CC(CCOc1ccc(F)cc1)CCO2 (stereo not drawn)	7.6	nt
SMILES	IP6K1 inhibitor	KDM5B inh
Cn1ncc2c(NCc3cccc(Cl)c3)ncnc21	-3.8	i
Cc1cc2cc(-c3c(C)noc3C)nc(Nc3cccc(F)c3)c2o1	10.3	?
COCCC1CN(Cc2nc(-c3cccc(C(F)(F)F)c3)oc2C)CCO1 (stereo not drawn)	-5.9	i
COc1ccc(CC(=O)Nc2ccc3n(c2=O)C[C@H]2C[C@@H]3CN(C(=O)c3ccc(-c4ccccc4)cc3)C2)cc1	-7.7	25.1µM*
O=C(NCCc1ccncc1)c1coc(COc2ccc(F)cc2Cl)n1	16.8	i
COc1ccccc1N1CCN(c2nc3c(S(=O)(=O)c4ccc(C)c(C)c4)nnn3c3ccc(Cl)cc23)CC1	-27.5*	?
COc1ccc(-c2noc(C(C)NC(=O)c3ccccc3Cl)n2)cc1 (stereo not drawn)	nt	i
CCC1(C(=O)Nc2cc(OC)ccc2OC)CCCCC(=O)N1 (stereo not drawn)	0.0	i
Cc1cc2cc(-c3c(C)noc3C)nc(-c3ccnn3C)c2o1	-6.4	?
COc1ccc(/C=C/c2ccc3c(c2)C(=O)N2CC[C@H](N)[C@H]2C(=O)N3)cc1	-2.8	35.5µM*
CCCN1CCN(C(=O)Cn2nc(C)c3sc(-c4ccccc4)nc3c2=O)CC1	11.8	31.6µM*
Cc1cccc(NC(=O)c2oc3ccccc3c2NC(=O)c2cc(=O)c3ccc(C)cc3o2)c1	-13.1	i
CCC(=O)N1Cc2ccccc2CC2(CCCN(CC3CCOCC3)C2)C1 (stereo not drawn)	12.0	i
CCc1ncc2c(N3CC4CCC(C3)N4CC(F)(F)F)nc3ccccc3n12	33.5	70.8µM*
COc1ccc(-c2ccc3nnc(CNC(=O)c4cccn4C)n3n2)cc1	-7.0	28.2µM*
CC(C)CCN1C(=O)c2ccccc2C1c1c[nH]c2ccccc12 (stereo not drawn)	nt	i
N#CC(C(N)=S)=C1CCCCC1	nt	i
CC(C)CCN1CC[C@H](c2nnc(-c3cccnc3)o2)C1	9.1	i
COc1ccc(CNC(=O)c2cc3c(N4CCCC4)nc(C)cn3n2)c(OC)c1	-10.2	28.2µM*
CSc1cccc(NC(=O)N[C@H]2C[C@@H](C(=O)N[C@@H](CCCNC(=O)C=C(C)C)C(N)=O)N(C(=O)C=C(C)C)C2)c1	-8.3	i
COc1ccc(-c2nc3scc(CCNC(=O)c4cc(OC)cc(OC)c4)n3n2)cc1	-5.5	?
N#Cc1ccccc1COC(=O)COc1ccc(C2SCCCS2)cc1	nt	i
O=S(=O)(Nc1nc2ccccc2nc1NCc1ccc2c(c1)OCO2)c1cccc(Cl)c1	nt	i
O=C(c1ccc2nccn2c1)N1CCCCC1	-8.9	i
COCCn1c(C)nnc1-c1cc(-c2ccnc(OC)c2)ccn1	-1.5	?
SMILES	IP6K1 inhibitor	KDM5B inh
COc1cccc(-c2cc(C(=O)NCc3cccnc3)c3c(c2)N(C)CCO3)c1OC	-18.1	35.5µM*
CC(C)c1nc2nccc(-c3cccs3)n2n1	0.3	25.1µM*
COc1cccc(C(=O)NCCn2ccn3nc(-c4ccc(C)cc4C)cc3c2=O)c1OC	-3.3	?
CN(C)S(=O)(=O)c1cccc(CSc2nnc(-c3ccc(Cl)cc3)n2N)c1	nt	i
CN(C)C[C@@H]1CN(c2ncccn2)C[C@H]1NS(=O)(=O)c1ccc(C#N)cc1	7.1	?
Cc1c(Cl)cccc1NC(=O)c1cc2n(n1)CC(c1ccc(Cl)cc1)OC2 (stereo not drawn)	-3.6	25.1µM*
N#Cc1cccnc1N1CC[C@@H](N2CCC(O)CC2)[C@H](O)C1	-2.4	25.1µM*
COc1ccccc1-c1cc(C(=O)N2CCCC2)nc2c1cnn2C	-11.6	79.4µM*
C=CCO[C@@H]1C[C@H]2C(=O)Nc3ccc(-c4ccccc4)cc3C(=O)N2C1	4.8	i
COc1ccccc1C(=O)N[C@@H]1CN(c2ccccn2)C[C@H]1CN(C)C	-4.1	28.2µM*
CC1(COc2ccccc2)COc2ccc(C(=O)NCc3ccccc3)cc2N1 (stereo not drawn)	18.6	?
CN(C)Cc1ccc(-c2cc3c(ccn3Cc3cccnc3)c(C3=CCOCC3)n2)cc1	30.8	35.5µM*
CN(C)c1ccc(C(=O)N2CCN(S(C)(=O)=O)[C@H](C(=O)N[C@H](Cc3c[nH]c4ccccc34)C(N)=O)C2)cc1	-12.6	i
CCn1ncc(C(=O)N[C@@H]2CN(c3ccccn3)C[C@H]2CN(C)C)c1C	4.6	31.6µM*
Cn1cnc(S(=O)(=O)N2CCC3(CC2)N(c2ccccc2)C(=O)CS3=O)c1 (stereo not drawn)	-1.4	i
O=C(O)Cn1ccc2cc(OCc3cccc(-c4ccccc4O)c3)cnc21	-13.6	?
CNC(=O)c1cc(C2CC2)nc2c1c(C1CCCN(C(=O)C3CCCC3)C1)nn2C (stereo not drawn)	-8.6	nt
